From PubChem BioAssay
An excerpt weighted towards active compounds, which were near 18% of everything screened.
LDHA block: inhibitors of human lactate dehydrogenase A | P00338 | purified LDHA, NADH/diaphorase-resazurin fluorescence; active compounds read low | activity change, % (values are at about 110 or 230 µM) | hit rate 0.15% among 480,000; in the data active = activity change below about -30%; inconclusive = mostly about -25% to -30%
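LDH5 2 nM; NADH 0.06 mM, pyruvate 0.2 mM; 200 mM Tris pH 7.4, EDTA, Tween-20; 5 min RT. Detection: diaphorase 0.133 mg/mL + resazurin 37 µM, fluorescence ex540/em590 at 0 and 20 min; normalized to enzyme-free and DMSO wells.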
VP16 counter: inhibits Gal4-VP16 luciferase reporter, ROR gamma counter-screen. hit rate 3.5% among 310,000. Potency, µM (series often up to 53.6 µM), most hits filed as inhibitors. Drosophila S2 Gal4-VP16 UAS-luciferase, luminescence, 20 h;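 note: Gal4-VP16 expression switched on by copper sulfate through the metallothionein promoter; nearly all actives have a fitted effect of over 50% in size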
RORg inh: blocks mouse ROR gamma transcriptional activity; P51450; Drosophila S2 Gal4-RORgamma UAS-luciferase reporter, 20 h; Potency, µM (doses to about 53.6 µM), hits mostly inhibitors; hit rate 5.4% among 310,000; AID 2551; note: nearly all actives have a fitted effect of over 60% in size
Target sequence (P51450 whole entry, looked up, the tested form may be a part): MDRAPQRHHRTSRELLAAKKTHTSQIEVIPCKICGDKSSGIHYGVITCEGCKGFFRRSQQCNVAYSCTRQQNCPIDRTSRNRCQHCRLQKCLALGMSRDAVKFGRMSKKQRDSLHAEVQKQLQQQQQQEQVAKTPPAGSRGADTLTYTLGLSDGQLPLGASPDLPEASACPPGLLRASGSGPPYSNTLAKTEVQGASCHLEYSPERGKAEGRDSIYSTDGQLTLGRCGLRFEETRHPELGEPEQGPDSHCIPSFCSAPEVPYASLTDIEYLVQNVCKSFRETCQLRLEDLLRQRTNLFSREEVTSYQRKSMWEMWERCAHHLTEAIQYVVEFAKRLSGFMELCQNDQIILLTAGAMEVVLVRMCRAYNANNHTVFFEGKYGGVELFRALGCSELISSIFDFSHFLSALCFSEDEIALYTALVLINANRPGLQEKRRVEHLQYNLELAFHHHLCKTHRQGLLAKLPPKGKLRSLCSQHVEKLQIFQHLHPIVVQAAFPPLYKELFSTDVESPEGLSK
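Stably transfected Drosophila Schneider cells are the test system, with ROR gamma fused to Gal4 and luciferase under UAS control; luminescence is read after 20 hr of 700 uM copper sulfate induction at ambient temperature.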
TDP1 cell noCPT: qHTS for Inhibitors of human tyrosyl-DNA phosphodiesterase 1 (TDP1): qHTS in cells in absence of CPT; DT40 Tdp1-/- hTDP1 cells, no CPT, ATP luminescence, 48 h; Potency, µM (series often up to 46.2 µM), hits mostly inhibitors; hit rate 15% among 420,000; AID 686978, 2013; note: nearly all actives have a fitted effect of over 55% in size
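DT40 Tdp1-/-;hTDP1 cells, no CPT (DMSO vehicle only), 400 cells/well; compounds pin-transferred; ≥48 hr, 37 °C; CellTiter-Glo 30 min RT dark, luminescence read.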
TDP1 cell CPT: growth inhibition of DT40 Tdp1-/-;hTDP1 cells with camptothecin (screen for TDP1 inhibitors); Potency, µM (titrated, usually from 46.2 µM), usual class: inhibitors; chicken DT40 Tdp1-/-;hTDP1 cells + 20 nM CPT, ATP luminescence, 48 h; hit rate 12% among 420,000; AID 686979; note: nearly all actives have a fitted effect of over 55% in size
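Chicken DT40 Tdp1-/- cells complemented with human TDP1, 400 cells/well, exposed to compounds plus 20 nM camptothecin for at least 48 h at 37 C; viability read as ATP content by CellTiter-Glo luminescence.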
IL1B secr inh: inflammasome signaling inhibition, IL-1 beta readout; THP-1 LPS/ATP IL-1B secretion, AlphaLISA, 16 h; active compounds read low; AID 743279; activity change, % at 57.5 µM; hit rate 4.7% among 360,000; in the data active = activity change below about -50%; inconclusive = mostly about -30% to -49%
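Secreted IL-1B measured by AlphaLISA bead assay after 16 h compound exposure of THP-1 cells; compounds (final up to 57.5 uM) added 1 h before LPS (250 ng/mL) and ATP (1.25 mM) stimulation; lower signal means less secretion.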
A number is an active result; 0 = inactive; ? = inconclusive; - = no result shown; [ ] = remark or other dose. Unless noted, calls come from the whole dose curve; as a rule, active = well fitted curve in the direction sought with a large enough effect; inconclusive = small, poorly fitted or top-dose-only effect, or another doubt; inactive = no such curve, though single readings can be large; an effect the other way counts as inactive or inconclusive.

SMILES	LDHA block	VP16 counter	RORg inh	TDP1 cell noCPT	TDP1 cell CPT	IL1B secr inh
COc1ccc2cnnc(SCC(=O)Nc3ccccc3)c2c1OC	0	0	0	?	0	-58
O=C(NC1CCCC1)c1ccc(C(F)(F)F)cn1	0	-	-	-	-	-
CCOCCCNC(=O)CSCCCC(=O)Nc1c(C)cc(C)cc1C	0	-	-	-	-	-
Cc1ccc(NC(=S)N2CCCC2)cc1C	0	0	?	?	?	0
CCCCn1c(=O)n(C)c(=O)c2c(C(F)(F)F)cc(-c3ccncc3)nc21	0	0	0	11µM	18µM	0
COc1ccc2cc([C@H](C)C(=O)N(C)Cc3ccccc3N3CCCC3)ccc2c1	0	0	?	26µM	23µM	0
COc1ccc(CCNC(=O)c2cc3c(=O)n4cccc(C)c4nc3n(Cc3ccco3)c2=N)cc1OC	0	1.1µM	1.6µM	26µM	?	0
CCc1[nH]c(C(=O)OCC(=O)NC2CCCC2)c(C)c1C(=O)OC	0	-	-	-	-	-
CCOC(=O)N1C(=O)[C@](CC)(c2ccccc2)N1C(=O)OCC	0	0	0	?	8.2µM	-97.6
O=C(NC(=S)NCC1CCCO1)c1ccc([N+](=O)[O-])cc1 (stereo unspecified)	0	0	12.6µM	0	0	0
CCOC(=O)c1c(C)nc2sc(C(=O)Nc3ccccc3)c(N)c2c1-c1ccc(OC)cc1	0	0	0	14.6µM	?	0
O=C(Nc1cc(Cl)ccc1Cl)N1CCCC1	0	0	0	18µM	21µM	0
COC(=O)c1cccc(NC(=O)c2nn(C)c(=O)c3ccccc23)c1	0	0	0	8.2µM	23µM	0
COc1ccc(OC)c(/C=C/c2[nH]c(=O)[nH]c(=O)c2[N+](=O)[O-])c1	0	0	0	0	0	-59.0
O=C(CSc1nnc(COc2ccccc2)n1-c1ccccc1)c1cccs1	0	?	?	21µM	18µM	?
N#Cc1ccc(/C=C/c2ccc3c([N+](=O)[O-])cccc3n2)cc1	0	-	-	-	-	-
CC(C)CCN1C(=O)c2ccccc2C1c1nnnn1-c1ccc2c(c1)OCCO2 (stereo unspecified)	0	-	-	16µM	23µM	0
CCOc1ccc2[nH]c(=O)c(CN(Cc3cccs3)Cc3nnnn3C(C)(C)C)cc2c1	0	?	?	15.8µM	20.6µM	?
O=C(Oc1ccc(Br)cc1C(=O)/C=C/c1ccccc1F)c1ccco1	0	-	-	16.4µM	20.6µM	-98.2
COC(=O)C1=C(C)N(c2ccc3c(c2)OCO3)C(=O)NC1c1c(F)cccc1Cl (stereo unspecified)	0	-	-	-	-	-
Cc1ccc(CNC(=O)Nc2cccnc2)s1	0	-	-	-	-	-
NC(=O)COc1ccc(/C(Cc2ccccc2)=N/O)c(O)c1	0	-	-	-	-	-
COc1ccc(CNC(=O)C(=O)Nc2ccccc2OC)cc1	0	-	-	0	0	-
COc1ccc(CC(=O)Nc2ccc(S(=O)(=O)N3CCOCC3)cc2)cc1	0	-	-	0	0	0
O=C(Nc1ccc(F)c(F)c1)c1cc2cc(Br)ccc2oc1=O	0	-	-	-	-	-
SMILES	LDHA block	VP16 counter	RORg inh	TDP1 cell noCPT	TDP1 cell CPT	IL1B secr inh
Cc1nnc(NC(=O)c2cc(-c3ccccc3C)nc3ccccc23)s1	0	-	-	-	-	-
C=CC[C@@H](CC(=O)N[C@H](CO)Cc1ccccc1)C(=O)N[C@H](COC(=O)[C@@H](CC=C)Cc1ccc(F)cc1)Cc1c[nH]c2ccccc12	0	-	-	18.4µM	13µM	?
CCOC(=O)C1CCC(CNC(=O)N2CCCC2c2ccc(F)cc2)CC1 (stereo unspecified)	0	-	-	-	-	-
CCN(CC)S(=O)(=O)c1ccc2c(c1)nc(SCC(=O)N1CCCCCC1)n2-c1ccc(OC)cc1	0	0	0	23µM	15µM	?
CC(C)C(=O)NC(=S)Nc1ccc(CN2CCOCC2)cc1	0	0	?	0	0	0
CCOC(=O)N1CCN(C(=O)CN2C(=O)/C(=C\c3cccc(OC)c3)SC2=S)CC1	0	-	-	8.91µM	7.94µM	-
Cn1nc(-c2ccccc2)nc1-c1ccccc1	0	-	-	0	?	0
COc1ccc(CNC(=O)O[C@@H]2C[C@H]3C(=O)N(c4ccccc4)C(=O)[C@H]3[C@@]3(CN(S(=O)(=O)c4ccc(C)cc4)C[C@H]3C)[C@@H]2O)cc1OC	0	-	-	26µM	?	-64
